# Experimental data as given in PubChem BioAssay AID1030 (National Center for Advancing Translational Sciences (NCATS), 2008).
# In all, about 220,000 compounds went through this assay and about 16,000 (7.3%) were called active. Roughly 25% stayed inconclusive and do not appear here. What follows is part of a selection rich in actives, with near analogues and random picks from the rest. Unmarked numbers belong to inactive results. Calls come from the whole dose curve; as a rule, active = well fitted inhibition curve with a large enough effect (not every such curve was filed as active); inconclusive = small, poorly fitted or top-dose-only effect, or another doubt; inactive = no such curve, though single readings can be large or run the other way.
# Biological target: Aldehyde dehydrogenase 1A1 (Homo sapiens) (UniProt P00352)
# Sequence (P00352 whole entry, looked up): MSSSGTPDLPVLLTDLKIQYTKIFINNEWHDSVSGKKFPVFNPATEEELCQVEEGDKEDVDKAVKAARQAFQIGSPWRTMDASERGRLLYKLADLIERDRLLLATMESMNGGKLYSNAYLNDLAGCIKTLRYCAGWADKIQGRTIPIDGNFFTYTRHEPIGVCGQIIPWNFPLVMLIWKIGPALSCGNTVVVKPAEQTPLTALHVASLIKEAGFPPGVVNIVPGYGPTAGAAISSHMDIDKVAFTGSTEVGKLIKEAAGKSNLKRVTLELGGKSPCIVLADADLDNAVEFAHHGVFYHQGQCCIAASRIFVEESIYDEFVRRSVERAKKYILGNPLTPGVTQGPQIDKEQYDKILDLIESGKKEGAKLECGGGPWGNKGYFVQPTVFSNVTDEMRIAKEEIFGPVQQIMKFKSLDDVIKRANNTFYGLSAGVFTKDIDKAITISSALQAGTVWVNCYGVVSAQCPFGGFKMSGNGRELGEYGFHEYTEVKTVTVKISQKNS
# Assay: qHTS Assay for Inhibitors of Aldehyde Dehydrogenase 1 (ALDH1A1);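 for activity, negative = inhibition: plate controls were no enzyme wells and a reference inhibitor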
# Conditions: Purified ALDH1A1, NADH fluorescence, propionaldehyde substrate; series mostly up to 75.3 µM; activity, negative = inhibition: at the top concentration
# Potency is the fitted concentration of half-maximal effect.
Structure (SMILES),"activity, negative = inhibition",Potency
COc1cccc(NC(=S)N(CCc2c(C)[nH]c3ccccc23)Cc2ccco2)c1,-1.92%,
Cn1c(=O)c2c(nc(SCC(=O)Nc3ccccc3N3CCCCC3)n2C)n(C)c1=O,-12.6%,
CC1CCN(Cc2nc(-c3ccc(Cl)cc3)no2)CC1,0.85%,
COc1ccccc1NC(=O)CSc1nnc(Cn2nnc(-c3ccccc3)n2)n1-c1ccccc1,,2.82 µM (active)
O=C(Nn1cnc2ccccc2c1=O)c1ccc([N+](=O)[O-])cc1Cl,2.25%,
CCOC(=O)c1sc(-c2cccc([N+](=O)[O-])c2)cc1N,4.95%,
COc1ccccc1N1CCN(C(=O)CSc2nnc(-c3ccoc3C)o2)CC1,,1.58 µM (active)
Cc1cc(C(=O)NNC(=O)CCC2CCCCC2)c(C)o1,-3.14%,
COCC(=O)Nc1ccc(Br)cc1,5.23%,
CCOc1ccc(OCC)c(NC(=O)C2CCN(S(=O)(=O)c3c(C)noc3C)CC2)c1,4.05%,
CCN(CC)C(=O)CN(c1cccc([N+](=O)[O-])c1)S(=O)(=O)c1ccccc1,6.73%,
CCOC(=O)c1sc(NC(=O)CSc2nc3c(c(=O)n2-c2ccccc2)SCC3)c(C(=O)OCC)c1C,3.33%,
O=C(CCn1c(SCC(=O)c2ccccc2)nc2ccccc2c1=O)NCc1ccc(F)cc1,11.8%,
Brc1cc(/C=N/n2cnnc2)oc1Br,9.74%,
Cc1ccc(S(=O)(=O)N2CCC(C(=O)N[C@@H](C)C(=O)NCCc3ccccc3)CC2)cc1,-10.6%,
CCCCN1C(=O)/C(=C(/C#N)C(N)=O)c2ccccc21,,7.08 µM (active)
CCOC(=O)c1sc2nc(C)nc(Nc3ccc(OC)c(OC)c3)c2c1C,-1.57%,
CCOC(=O)c1sc(NC(=O)CSc2nc(C)cc(C(F)(F)F)n2)c(C#N)c1C,,2.24 µM (active)
Cc1cccc(CN2CCN(Cc3cnn(-c4ccccc4F)c3)CC2CCO)n1 (stereo not given),-3.37%,
Nc1ccccc1N,6.38%,
Cc1cc2oc(=O)cc(-c3ccccc3)c2c(C)c1/C=C/c1ccc(F)cc1,1.81%,
CCOC(=O)C1=C(CN2CCc3ccccc32)NC(=O)NC1c1cccc([N+](=O)[O-])c1 (stereo not given),-7.14%,

Structure (SMILES),"activity, negative = inhibition",Potency
COc1ccc(OCCCn2cccc2/C=C2/C(=N)N3OC(C)=CC3=NC2=O)cc1,-8.86%,
N#Cc1c2c(c(-c3ccccc3)[nH]c1=O)CCCC2,0.588%,
CCc1ccc(CN(C)Cc2nc(Cc3ccccc3)no2)nc1,-4.1%,
Cc1cc(Cl)ccc1NNC(=O)c1snnc1C,4.29%,
CCCCN=C1C([N+](=O)[O-])=CC=C2C1=NC1(CCCCC1)N2O,,1.41 µM (active)
Cc1ccc(S(=O)(=O)N(CC(=O)N2CCc3ccccc3C2)c2cccc(Cl)c2)cc1,,0.562 µM (active)
CCCn1c(SCC(N)=O)nnc1C(C)C,8.66%,
Cn1c(-c2ccccc2)c[n+]2c1CCCCC2,9.53%,
CC(C)(C)OC(=O)N1CCC(NC(=O)c2[nH]cnc2C(=O)N[C@@H](Cc2ccccc2)C(=O)OCc2ccccc2)CC1,-3.65%,
CCN(CC)C(=O)c1sc(NC(=O)c2ccco2)c(C#N)c1C,2.09%,
Cc1ccc(-n2[nH]c(C)c(/C=N/N3C(=O)c4cccc5cccc(c45)C3=O)c2=O)cc1,4.67%,
Cc1ccnc(SCC(N)=O)n1,4.55%,
N#CC1=C(N)OC2=C(C(=O)CCC2)C1C1CC=CCC1 (stereo not given),,10 µM (active)
CCc1ccc(N2CC(O)=C(c3nc4ccccc4c(=O)[nH]3)C2=N)cc1,-198%,
O=C(Nc1ccc2c(c1)C(=O)OC2)Nc1cccc2ccccc12,4.39%,
O=C(/C=C/c1ccccc1)c1ccoc1,2.74%,
OCCC#Cc1ccc(CN2CCN(Cc3ccsc3)C(CCO)C2)cc1 (stereo not given),3.08%,
C/C(CCc1ccccc1)=N\NC(=O)c1ccc(CN2CCOCC2)cc1,,25.1 µM (active)
N/C(=N\S(=O)(=O)c1ccc(Cl)cc1)N1CCOCC1,-1.23%,
CCC(=O)Nc1cc(C(F)(F)F)ccc1N1CCCC1,11.1%,
Nc1ccc(Cl)c(S(=O)(=O)Nc2ccccc2Cl)c1,12.1%,
O=C(CC(NC(=O)c1ccccc1)c1ccccc1)Nc1ccc(F)c(F)c1 (stereo not given),3.66%,

Structure (SMILES),"activity, negative = inhibition",Potency
CSc1nc(N(C)NC(=O)c2cccc(C)c2)c2ccccc2n1,-0.565%,
C/C(CC1CC(C)(C)OC1=O)=N/Nc1nc(-c2ccccc2)cs1 (stereo not given),,7.94 µM (active)
O=C(N/N=C/c1cc([N+](=O)[O-])ccc1O)/C(=C\c1cccs1)NC(=O)c1ccccc1,-3.97%,
O=C(CN1CCN(c2ccccc2F)CC1)c1ccc2c(c1)OCO2,,14.1 µM (active)
COc1ccc(C(CCN(Cc2ccc(OC)c(OC)c2)C(=O)CCl)c2ccccc2)cc1 (stereo not given),,3.55 µM (active)
COc1ccc(S(=O)(=O)NC(CC(=O)NCc2ccccc2OC)c2ccco2)cc1 (stereo not given),,10 µM (active)
O=P(O)(O)C(O)c1ccc2ccccc2c1 (stereo not given),3.77%,
COc1ccc(C(C)=O)cc1COC(=O)Cn1cnc2ccccc2c1=O,,20 µM (active)
O=C(CSc1ccccn1)Nc1nc2c(ccc3ccccc32)s1,1.13%,
Cc1ccc(C(=O)NC(=S)Nc2ccc(N3CCOCC3)cc2)cc1,,11.2 µM (active)
COc1ccc(OCCCC(=O)NCCc2ccccc2)cc1,6.31%,
C=CCNc1scc(-c2ccccc2)[n+]1CC=C,6.41%,
CCn1c(=O)cc(SCC(=O)NCc2ccc3c(c2)OCO3)c2ccccc21,4.8%,
OCC1(Cc2ccccc2C(F)(F)F)CCN(Cc2cccc3cnccc23)CC1,-3.56%,
COc1ccc(OCC(=O)N2CCOCC2)cc1,5.41%,
CCCCC/C=C\C/C=C\CCCCCCCCCC(N)=O,-3.54%,
c1ccc(-c2ccccc2OCCN2CCCCC2)cc1,-5.53%,
CC(=O)c1ccc(NC(=S)N(Cc2ccccc2)C(C)C2CC2)cc1 (stereo not given),-15.7%,
Cc1cc(NC(=O)CN2CCCC(C)C2)n(-c2nc3ccccc3s2)n1 (stereo not given),0.548%,
COc1ccc2[nH]cc(CCNc3ncnc4ccc(-c5ccccc5CN(C)C)cc34)c2c1,7.41%,
CCCCCn1c(SCCC(C)C)nc2c1c(=O)[nH]c(=O)n2C,,22.4 µM (active)
Cc1nc2ccccc2c2oc(C(=O)NCCCN3CCC(C)CC3)cc12,-1.82%,

Structure (SMILES),"activity, negative = inhibition",Potency
O=C(NC(=S)Nc1ccc2oc(=O)ccc2c1)c1ccc(-c2cccc(Cl)c2Cl)o1,,11.2 µM (active)
CC(=O)Nc1ccc(S(=O)(=O)Nc2ccc(-c3ccc4nnc(C)n4n3)cc2)cc1,-0.516%,
COCC(C)NC(=O)COc1nncc2ccccc12 (stereo not given),2.02%,
COc1ccc(/C=C/C(=O)Nc2cccnc2)cc1OC,-11.3%,
Cc1cccc(OCCC(=O)Nc2cc(S(=O)(=O)N3CCCCC3)ccc2N2CCOCC2)c1,-16.5%,
O=C(O)/C=C/C(=O)Nc1ccc(F)cc1F,,25.1 µM (active)
CC(CC(=O)C1C(C)C=CCC1(C)C)NNC(N)=O (stereo not given),6.59%,
CCc1cc(CNC(=O)CC2C(=O)NCCN2CC2CCCCC2)on1 (stereo not given),-11.7%,
CCOCCCN(C(=O)Cn1nnc(-c2ccc(OC)c(OC)c2)n1)C(CC)C(=O)NC1CCCC1 (stereo not given),1.58%,
O=C(CN1CCN(S(=O)(=O)/C=C/c2ccccc2)CC1)Nc1ccc(N2CCOCC2)cc1,7.06%,
CC(C)(C)c1ccc(C(=O)CSc2ncn[nH]2)cc1,,20 µM (active)
CCCCC(=O)NCc1ccc(F)cc1,14.5%,
CCN(CC(=O)NC(=O)NCc1ccccc1)Cc1nc2ccccc2c(=O)[nH]1,-9.25%,
Cc1cc(C)nc(NNC2=CC(=O)CC(C)(C)C2)n1,,25.1 µM (active)
CN1CCN(c2nc3c(c(=O)[nH]c(=O)n3C)n2Cc2cccc3ccccc23)CC1,,25.1 µM (active)
C#CCOCCOCCOCCNc1nc(N2CCN(C(=O)[C@H](CCC(=O)O)n3cc(C(N)CO)nn3)CC2)nc(N2CCN(C(=O)[C@H](Cc3ccc(O)cc3)n3cc(C(N)[C@H](C)CC)nn3)CC2)n1 (stereo not given in full),-1.39%,
CCc1ccc(NC(=O)N2CCN(c3ccccc3)CC2)cc1,2.14%,
CCOC(=O)C1=C(NC(=S)NC(=O)c2ccccc2)c2ccccc2CC1(C)C,,20 µM (active)
CCOC(=O)C1=C(C)c2ccccc2OC1C(=O)OCC (stereo not given),-3.41%,
Cc1ccc2c(Cl)c(C(=O)Nc3nn[nH]n3)sc2c1,0.398%,
COc1ccc(N2C(=O)CC(Sc3n[nH]c(-c4ccc(C)cc4)n3)C2=O)cc1 (stereo not given),,0.794 µM (active)
CC(C)(C)NC(=O)c1cc(NC(=O)c2ccco2)cc(NC(=O)c2ccco2)c1,13.8%,

Structure (SMILES),"activity, negative = inhibition",Potency
Cc1ccc(OCC(=O)Nc2ccc(S(=O)(=O)Nc3ccccn3)cc2)cc1,-0.623%,
Cn1cnc([N+](=O)[O-])c1Sc1n[nH]c(N)n1,0.133%,
O=C1CC(c2c(F)cccc2Cl)C(n2cncn2)C(O)=C1C1NCCc2ccccc21 (stereo not given),1.49%,
CCCC(c1nnnn1C(C)(C)C)N1CCN(Cc2ccccc2)CC1 (stereo not given),-2.73%,
COC(=O)C1=C(C(=O)c2ccc(C)cc2)C(c2ccccc2)n2nnnc2N1 (stereo not given),,7.08 µM (active)
Cc1nc(N)[nH]c(=O)c1Oc1cccc(C(F)(F)F)c1,11.3%,
Cc1nc(S(=O)(=O)c2ccc(Br)cc2)nc2c1CCC2,-3.44%,
C=CCn1c(-c2ccccc2OCC)n[nH]c1=S,-15%,
N#CCc1ccc(OC(=O)c2cccnc2)cc1,14%,
Clc1cc(-c2ccc(/C=N/n3cnnc3)o2)ccc1Br,9.2%,
Cn1c(SCC(=O)Nc2ccc(Br)cc2F)nnc1-c1ccco1,-4.47%,
O=C(CSC(=S)N1CCOCC1)c1ccccc1,-11.8%,
CCOC(=O)N1CCN(Cc2nc3c(c(=O)n(C)c(=O)n3C)n2Cc2ccccc2)CC1,,0.126 µM (active)
Cc1ccc2c(c1)C(O)(CC(=O)c1cccc(-n3cccc3)c1)C(=O)N2 (stereo not given),3.09%,
CCN=c1sc(C(=O)Nc2ccccc2)c(C)n1CC,-2.58%,
CCC1(C(=O)c2ccccc2)C(c2cccc([N+](=O)[O-])c2)C1(C(=O)OC)C(=O)OC (stereo not given),16%,
CONc1nc2nonc2nc1NOC,-2.85%,
O=C(/C=C/c1c(Cl)cccc1Cl)NCc1ccccc1,5.21%,
Cc1nc2cc(NC(=O)NC3CC3)ccc2n1C,-9.58%,
Cc1ccc(NC(=O)c2oc3ccccc3c2C)c([N+](=O)[O-])c1,0.651%,
COc1ccc(NC(=O)C(=O)NCC(=O)Nc2cccc(C(F)(F)F)c2)cc1,0.589%,
NS(=O)(=O)c1ccc(NC(=S)NC(=O)c2cccc(Br)c2)cc1,,25.1 µM (active)
